Test results from PubChem BioAssay AID1159580 (chemical genetic matrix, 2015).
Several values for one entry are separate records, joined by “and”; a condition that tells them apart may be missing. Equal entries are not always repeated. Screen size: about 5,500 compounds; about 2,000 (36%) were called active. About 18% were inconclusive and are not listed. No stated cut-off is given here; in the data, active means normalized growth mostly below about 0.91 (no sharp cut-off); inconclusive means no clear call, values can overlap the other calls; inactive means mostly above about 0.92. This is one part of the list.

Experiment: chemical genetic growth profiling, strain panel (AID 1159580);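 further: tested at 20 µM; growth read once vehicle control cultures reached saturation at 30 °C; 1 = growth at the plate median or of vehicle wells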
Settings: S. cerevisiae deletion strains, growth OD

Measured: normalized growth

CN1C(CC(=O)c2ccccc2)CCCC1CC(O)c1ccccc1 (configuration not stated)
inactive: locus YAL013W, strain DEP1, stronger effect = lower value 1.01 | locus YAL021C, strain ccr4, stronger effect = lower value 0.974 | locus YAL026C, strain drs2, stronger effect = lower value 0.976 | locus YAL030W, strain snc1, stronger effect = lower value 0.977 | locus YBL061C, strain skt5, stronger effect = lower value 0.976 | locus YBR009C, strain hhf1, stronger effect = lower value 0.972 | locus YBR021W, strain FUR4, stronger effect = lower value 1.02 | locus YBR023C, strain chs3, stronger effect = lower value 0.977 | locus YBR171W, strain sec66, stronger effect = lower value 0.989 | locus YBR229C, strain ROT2, stronger effect = lower value 1.01 | locus YBR231C, strain swc5, stronger effect = lower value 0.978 | locus YBR279W, strain paf1, stronger effect = lower value 0.984 | locus YCL011C, strain gbp2, stronger effect = lower value 0.966 | locus YCL016C, strain dcc1, stronger effect = lower value 0.978 | locus YCL029C, strain bik1, stronger effect = lower value 0.968 | locus YCL061C, strain MRC1, stronger effect = lower value 0.993 | locus YCL069W, strain vba3, stronger effect = lower value 0.982 | locus YCR088W, strain abp1, stronger effect = lower value 0.984 | locus YDL005C, strain med2, stronger effect = lower value 0.98 | locus YDL035C, strain GPR1, stronger effect = lower value 1.01 | locus YDL040C, strain nat1, stronger effect = lower value 0.976 | locus YDL074C, strain BRE1, stronger effect = lower value 1.01 | locus YDL101C, strain DUN1, stronger effect = lower value 1.01 | locus YDL134C, strain PPH21, stronger effect = lower value 1.01 | locus YDL185W, strain tfp1, stronger effect = lower value 0.992 | locus YDL192W, strain arf1, stronger effect = lower value 0.991 | locus YDR001C, strain nth1, stronger effect = lower value 0.979 | locus YDR069C, strain doa4, stronger effect = lower value 0.999 | locus YDR101C, strain arx1, stronger effect = lower value 0.97 | locus YDR137W, strain rgp1, stronger effect = lower value 0.918 | locus YDR150W, strain NUM1, stronger effect = lower value 1.02 | locus YDR159W, strain sac3, stronger effect = lower value 0.959 | locus YDR162C, strain NBP2, stronger effect = lower value 1.01 | locus YDR195W, strain ref2 0.928 | locus YDR297W, strain sur2, stronger effect = lower value 0.98 | locus YDR318W, strain mcm21, stronger effect = lower value 0.994 | locus YDR334W, strain swr1, stronger effect = lower value 0.975 | locus YDR335W, strain msn5, stronger effect = lower value 0.986 | locus YDR388W, stronger effect = lower value 0.975 | locus YDR392W, strain spt3, stronger effect = lower value 0.934 | locus YDR502C, strain sam2, stronger effect = lower value 0.98 | locus YEL003W, strain gim4, stronger effect = lower value 0.991 | locus YEL037C, strain rad23, stronger effect = lower value 0.984 | locus YEL061C, strain CIN8 (second series), stronger effect = lower value 0.966 | locus YEL061C, strain CIN8, stronger effect = lower value 1.01 | locus YER015W, strain faa2, stronger effect = lower value 0.989 | locus YER016W, strain bim1, stronger effect = lower value 0.98 | locus YER110C, stronger effect = lower value 0.981 | locus YER111C, strain swi4, stronger effect = lower value 0.98 | locus YER155C, strain BEM2 (second series), stronger effect = lower value 0.982 | locus YER155C, strain BEM2, stronger effect = lower value 1.01 | locus YER167W, strain BCK2, stronger effect = lower value 1.02 | locus YFR010W, strain ubp6, stronger effect = lower value 0.967 | locus YGL078C, strain dbp3, stronger effect = lower value 0.977 | locus YGL086W, strain mad1, stronger effect = lower value 0.997 | locus YGL167C, strain pmr1, stronger effect = lower value 0.963 | locus YGL173C, strain kem1, stronger effect = lower value 0.982 | locus YGL227W, strain vid30, stronger effect = lower value 0.962 | locus YGL240W, strain doc1, stronger effect = lower value 0.981 | locus YGL248W, strain PDE1, stronger effect = lower value 1.02 | locus YGL253W, strain hxk2, stronger effect = lower value 0.991 | locus YGR078C, strain PAC10, stronger effect = lower value 0.996 | locus YGR135W, strain pre9, stronger effect = lower value 0.968 | locus YGR229C, strain SMI1, stronger effect = lower value 0.967 | locus YGR252W, strain gcn5, stronger effect = lower value 1 | locus YHR013C, strain ard1, stronger effect = lower value 0.952 | locus YHR027C, strain rpn1, stronger effect = lower value 0.973 | locus YHR030C, strain SLT2, stronger effect = lower value 1.01 and 0.976 | locus YHR079C, strain IRE1 (second series), stronger effect = lower value 0.985 | locus YHR079C, strain IRE1, stronger effect = lower value 0.983 | locus YHR094C, strain hxt1, stronger effect = lower value 0.988 | locus YHR129C, strain ARP1, stronger effect = lower value 1.01 | locus YHR142W, strain chs7, stronger effect = lower value 0.999 | locus YHR200W, strain rpn10, stronger effect = lower value 0.989 | locus YIL066C, strain RNR3, stronger effect = lower value 1.01 | locus YIL073C, strain SPO22, stronger effect = lower value 1.02 | locus YIL125W, strain kgd1, stronger effect = lower value 1 | locus YIR030C, strain dcg1, stronger effect = lower value 0.993 | locus YJL092W, strain hpr5, stronger effect = lower value 0.982 | locus YJL095W, strain BCK1 (second series), stronger effect = lower value 0.979 | locus YJL095W, strain BCK1, stronger effect = lower value 0.975 and 0.978 | locus YJL115W, strain asf1, stronger effect = lower value 0.978 | locus YJL129C, strain trk1, stronger effect = lower value 0.974 | locus YJL134W, strain LCB3, stronger effect = lower value 1.01 | locus YJL154C, strain vps35, stronger effect = lower value 0.97 | locus YJL164C, strain tpk1, stronger effect = lower value 0.996 | locus YJL166W, strain qcr8, stronger effect = lower value 0.984 | locus YJL168C, strain set2, stronger effect = lower value 0.99 | locus YJL187C, strain SWE1 (second series), stronger effect = lower value 0.996 | locus YJL187C, strain SWE1, stronger effect = lower value 0.975 | locus YJR043C, strain POL32, stronger effect = lower value 1 | locus YJR066W, strain TOR1, stronger effect = lower value 0.935
